Only some compounds are listed: those with a hit (about 19% of all), similar ones and a draw of the others.
KB-3-1 tox: kills parental KB-3-1 adenocarcinoma cells; KB-3-1 viability, CellTiter-Glo ATP luminescence, 72 h; Potency, µM (series often up to 46.1 µM), actives largely listed as cytotoxic; 1.4% of 400,000 active; AID 1347075; further: nearly all actives have a fitted effect of over 60% in size
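Cytotoxicity measured as CellTiter-Glo luminescence after 72 h at 37 C. Compound titrations were pinned onto drug-naive KB-3-1 parental adenocarcinoma cells grown in DMEM with 10% FBS, and normalized data fitted to concentration-response curves.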
TDP1 cell noCPT: qHTS for Inhibitors of human tyrosyl-DNA phosphodiesterase 1 (TDP1): qHTS in cells in absence of CPT; 15% of 420,000 active; DT40 Tdp1-/- hTDP1 cells, no CPT, ATP luminescence, 48 h; Potency, µM (series often up to 46.2 µM), most hits filed as inhibitors; AID 686978, 2013; further: nearly all actives have a fitted effect of over 55% in size
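Chicken DT40 Tdp1-/- cells stably complemented with human TDP1 were seeded at 400 cells/well with DMSO in place of 20 nM camptothecin. After compound pinning, cells grew at least 48 hr at 37 °C; viability read by CellTiter-Glo luminescence.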
HT1080 IDH1KD tx: HT-1080 IDH1 knockdown cell toxicity (counter line); HT-1080 IDH1 knockdown viability, ATP luminescence, 48 h; Potency, µM (highest dose often 46.1 µM), hits mostly cytotoxic; 2% of 360,000 active; AID 686971
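% activity derives from luminescence (CellTiter-Glo), normalised to DMSO and no-cell wells. HT-1080-IDH1KD cells, 750/well, had 48 h compound exposure at 37 °C.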
KB-V1 MDR tox: KB-V1 MDR subline cytotoxicity | KB-V1 MDR cells viability, CellTiter-Glo, 72 h | Potency, µM (highest dose often 46.1 µM), most hits filed as cytotoxic | 3.4% of 400,000 active; further: nearly all actives have a fitted effect of over 60% in size
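Drug-selected KB-V1 cells, grown in DMEM lacking phenol red with 10% FBS, receive compound titrations; after three days at 37 degrees C, surviving cell ATP is quantified by CellTiter-Glo luminescence and responses normalized and curve-fitted.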
TDP1 cell CPT: DT40-hTDP1 cell growth loss with CPT; chicken DT40 Tdp1-/-;hTDP1 cells + 20 nM CPT, ATP luminescence, 48 h; 12% of 420,000 active; Potency, µM (top dose mostly 46.2 µM), hits mostly inhibitors; AID 686979; further: nearly all actives have a fitted effect of over 55% in size
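Chicken DT40 Tdp1-/- cells stably complemented with human TDP1 were seeded at 400 cells/well in medium containing 20 nM camptothecin, exposed to pin-transferred compounds, and grown at 37 °C for at least 48 hr. Viability was read as ATP luminescence.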
HT1080NT lethal: kills 2HG-producing HT-1080-NT fibrosarcoma cells; HT-1080-NT fibrosarcoma viability, CellTiter-Glo ATP luminescence, 48 h; Potency, µM (highest dose often 46.1 µM), actives largely listed as cytotoxic; 1.6% of 360,000 active;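 further: NT is the 2HG producing partner of a matched IDH1 knockdown line; nearly all actives have a fitted effect of over 55% in size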
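HT-1080-NT; 750 cells/well; 5% FBS RPMI; 48 h compound, 37 degrees C; CellTiter-Glo luminescence; curve fitting and curve-class assignment.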
Numbers stand for hits; 0 = inactive; ? = inconclusive; - = not tested or not shown; [ ] = remark or other dose. The call rests on the fitted dose curve; in most records, active means well fitted curve in the direction sought with a large enough effect; inconclusive means small, poorly fitted or top-dose-only effect, or another doubt; inactive means no such curve, though single readings can be large; an effect the other way counts as inactive or inconclusive.

SMILES	KB-3-1 tox	TDP1 cell noCPT	HT1080 IDH1KD tx	KB-V1 MDR tox	TDP1 cell CPT	HT1080NT lethal
COc1ccc(CN2CC[C@@H]3CN(C(C)=O)[C@H](c4ccccc4Br)C[C@@H]32)cc1	0	?	0	0	?	0
O=C(NCCCN1CCOCC1)c1ccc2c(c1)N(Cc1cccc(Cl)c1)C(=O)c1ccccc1S2	-	23µM	-	-	?	-
Cc1ccc(NCC(=O)N/N=C/c2cc3ccccc3nc2Cl)cc1	0	29µM	0	0	23µM	?
O=c1[nH]c(=O)n(-c2ccccc2)c2c1C(C(F)(F)F)(C(F)(F)F)N=C(CCC1CCCCC1)N2	0	18.4µM	0	5.17µM	?	0
O=S(=O)(/C(=C/c1ccc(C(F)(F)F)cc1)c1nc2ccccc2[nH]1)c1ccccc1	5.2µM	2.9µM	4.6µM	0	2.6µM	2.6µM
Cc1ccc(NC(=O)CN(C)C(=O)c2ccccc2Sc2ccccc2C#N)cc1	0	15µM	0	0	?	0
COc1ccc(-c2[nH]c(-c3ccccc3)nc2SCC(=O)Nc2ccc3c(c2)OCO3)cc1	0	21µM	-	0	?	-
CC(C)C1C(=O)N(Cc2cn(Cc3ccco3)nn2)CCS(=O)(=O)N1Cc1ccc(-c2ccc(Cl)c(Cl)c2)cc1 (stereo not drawn)	0	3.26µM	?	13µM	4.61µM	?
CCC1CN(CCNC(=O)c2cccnc2OC)Cc2cc(OC)ccc2O1 (stereo not drawn)	-	?	-	-	0[9.04 µM]	-
Cc1ccc(NC(=O)N2CC3CCCN3c3ccccc32)cc1Cl (stereo not drawn)	0	16µM	-	0	?	-
COCCNC(=O)C1(C)CCCN(C(=O)c2ccc3snnc3c2)C1 (stereo not drawn)	0	0	0	0	0	0
O=C(Nc1nc(-c2ccccc2)cs1)c1cccnc1	0	?	0	?	?	0
COC(=O)C1(C(=O)OC)C[C@H](c2ccc(OC)cc2)N(Cc2ccccc2OC)[C@@H]1c1ccc(OC)cc1	?	20.6µM	0	?	?	0
COc1ccc(NC(=O)Nc2nnc(N3CCCC3)s2)cc1	0	?	-	?	0	-
COc1ccc(-c2nc(CSCC(=O)N3CCN(c4ccccc4F)CC3)c(C)o2)cc1	?	8.2µM	-	?	16µM	-
CCOC(=O)c1ccccc1NC(=O)Cc1ccc(OC)c(S(=O)(=O)N2CCOCC2)c1	0	?	0	0	?	0
CCn1c(=O)cc(OCC(=O)N2CCN(c3ccc(C)cc3)C(C)C2)c2ccccc21 (stereo not drawn)	0	6.51µM	-	0	7.31µM	-
CCN(CCCNC(=O)c1nn(-c2ccc(C)cc2)c(=O)c2c1c1ccccc1n2C)c1ccccc1	0	?	-	0	?	-
COc1ccc(N2CC(C)(C)[C@H](CC(=O)Nc3ccccc3)C2=O)cc1	0	0	0	0	0	0
COc1ccc(CCNS(=O)(=O)c2c(C)nc3sc(C)cn3c2=O)cc1OC	0	0	-	0	0	-
O=c1[nH]c(=O)n([C@@H]2O[C@H](CO)[C@@H](O)[C@H]2O)cc1Br	-	0	-	-	0	-
COc1cc2c(cc1Cl)/C(=C\CCN(C)C)c1ccccc1S2	?	?	?	16µM	18µM	?
C/C(=N\NC(=O)c1nonc1N)c1cccs1	0	0	0	0	0	0
CCN(CC(=O)Nc1ccccc1C(F)(F)F)C(=O)/C=C/c1ccc(Cl)c([N+](=O)[O-])c1	0	0	0	0	0	0
CCc1cc2ccc(C)cc2nc1SCC(=O)N1CCN(C(=O)c2ccco2)CC1	0	18.4µM	0	5.17µM	?	0
SMILES	KB-3-1 tox	TDP1 cell noCPT	HT1080 IDH1KD tx	KB-V1 MDR tox	TDP1 cell CPT	HT1080NT lethal
O=C(Nc1ccc(F)cc1)C(c1cc2ccccc2o1)N1CCN(c2ccncc2)CC1 (stereo not drawn)	0	23µM	?	0	21µM	?
COc1ccccc1NC(=O)N1c2ccccc2Sc2ccccc21	0	14.6µM	-	0	14.6µM	-
CC(=O)N1CCC(C(=O)N2c3ccccc3N=C(c3ccc4c(c3)OCO4)C2C(=O)NCc2ccccc2)CC1 (stereo not drawn)	0	0	0	0	0	0
COc1cc(/C=C(\C#N)c2nc3ccc(C)cc3[nH]2)c([N+](=O)[O-])cc1OC	0	?	?	0	0	0
CC1C(=O)N(Cc2cn(CC3CCCCC3)nn2)CCS(=O)(=O)N1Cc1ccc(-c2ccc(F)nc2)cc1 (stereo not drawn)	0	0	0	0	?	0
COc1cc(NC(=O)c2ccccc2[N+](=O)[O-])c(C(=O)O)cc1OC	0	0	0	0	0	0
CCC(=O)Nc1nonc1-c1nc2ccccc2n1CC(C)C	0	23.1µM	0	0	23.1µM	0
COc1cccc(N2CC(NC(=O)C3CCCCC3)CC2=O)c1 (stereo not drawn)	-	0	-	-	0	-
Cc1ccc(-n2nc3c(=O)n(CCCC(=O)NCCc4ccccc4C)nc(C)c3c2C)cc1	0	11.6µM	0	0	?	0
COc1ccc(CN2C(=O)CSCC2(C)C(=O)NCc2ccccc2)cc1 (stereo not drawn)	0	0	0	0	?	0
CC1CCC(C(C)C)C(OCC(O)CN2CCN(Cc3ccccc3)CC2)C1 (stereo not drawn)	?	15µM	?	?	13µM	23µM
CCCNC(=O)CCCCn1c(=S)[nH]c2c([nH]c3ccc(OC)cc32)c1=O	0	5.8µM	0	0	5.8µM	0
Cc1ccccc1CN1C(=O)c2ccccc2Sc2ccc(C(=O)NCCc3ccccc3)cc21	-	21µM	-	-	16µM	-
O=C(NC1CCCCC1)c1ccc2c(c1)sc1nc(-c3ccccc3)cn12	-	10µM	-	-	?	-
COc1ccc(C2CC(=O)c3cnc(NC(=O)c4ccccc4)nc3C2)c(OC)c1 (stereo not drawn)	?	7.3µM	0	?	6.5µM	0
COc1ccc2nc(N3CCCCC3)c(/C=C3\SC(=S)NC3=O)cc2c1	0	?	0	0	?	?
CCCCNC(=O)C(=O)Nc1ccc2c(c1)N(S(=O)(=O)c1cccs1)CCC2	2.1µM	1.8µM	8.2µM	2.3µM	2.6µM	?
Cc1cccc(C(=O)N2CCOc3ccc(CN(C)Cc4cc(C5CC5)n[nH]4)cc3C2)n1	-	0	-	-	0[9.04 µM]	-
O=C(NCc1ccncc1)C(=O)NCC(c1ccco1)N1CCN(c2ccc(F)cc2)CC1 (stereo not drawn)	?	?	0	2.59µM	?	0
CCOc1ccc(NC(=O)CN2CCN(c3ccc(Cl)cc3)CC2)cc1	0	?	-	0	?	-
